This is part of a sample that, as a whole, favours compounds with a hit. Of some 83,000 tested, about 20% had one in any assay.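 Method: cells in 96-well plates; compound added at one concentration; 48 h incubation; percent growth measured; values under 10 scored active.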 Values without a mark were called inactive. Active and inactive are the calls of the source.

This passage reports growth results from PubChem BioAssay (NCI).

Test systems include RPMI-8226 leukemia; OVCAR-8 ovarian; OVCAR-5 ovarian; OVCAR-4 ovarian; SK-OV-3 ovarian; IGROV1 ovarian; OVCAR-3 ovarian; HS 578T breast; NCI/ADR-RES ovarian; T-47D breast.
Common to all, as to experiment: NCI-60 one-dose screen, 48 h (100 = growth as untreated, 0 = no growth, -100 = all killed)
Holding throughout (conditions): 10 µM

In the case of `Cc1cc(=O)n2nnc3c4ccccc4ccc3n12`, the growth was 8.01% (active) in the test on RPMI-8226 leukemia; 27.3% in the test with OVCAR-8 ovarian; 88.5% in the test with OVCAR-5 ovarian; 49.3% in the test on OVCAR-4 ovarian; 53.6% in the test with SK-OV-3 ovarian; 61.8% with IGROV1 ovarian. For the same compound, the growth with OVCAR-3 ovarian was 40.4%; in the test on HS 578T breast it was 104%; in the test on NCI/ADR-RES ovarian, 68.4%; with T-47D breast, 47.6%.
Consider `Cc1c(Cl)cccc1NC(=O)c1sc2nc3c(cc2c1N)C(=O)CCC3`, for which the growth was 5.08% (active) in the test on RPMI-8226 leukemia; 13.5% in the test with OVCAR-8 ovarian; 31.8% in the test with OVCAR-5 ovarian; 40.4% in the test with OVCAR-4 ovarian; 14.4% in the test on SK-OV-3 ovarian; 9.61% (active) with IGROV1 ovarian. Further, the growth in the test with OVCAR-3 ovarian was -40.1% (active); in the test with HS 578T breast, 17.1%; with NCI/ADR-RES ovarian, 2.57% (active); with T-47D breast, 54.5%.
Consider `COc1cc(Nc2ccnc(NCCCNc3ccnc4cc(Cl)ccc34)n2)cc(OC)c1`, for which the growth is -45.3% (active) with RPMI-8226 leukemia; 3.57% (active) in the test on OVCAR-8 ovarian; 44.7% with OVCAR-5 ovarian; 2.29% (active) with OVCAR-4 ovarian; 14.7% in the test on SK-OV-3 ovarian; 27.2% with IGROV1 ovarian. Besides, the growth is -58.3% (active) in the test on OVCAR-3 ovarian, -53.1% (active) with HS 578T breast, 50.7% in the test with NCI/ADR-RES ovarian and -63.1% (active) with T-47D breast.
`O=C1/C(=C/c2ccc([N+](=O)[O-])s2)Oc2ccccc21`: the growth with RPMI-8226 leukemia is 0.673% (active); with OVCAR-8 ovarian it was 2.43% (active); in the test with OVCAR-5 ovarian, -56.7% (active); in the test with OVCAR-4 ovarian, -86.7% (active); in the test with SK-OV-3 ovarian it was 12.3%; in the test with IGROV1 ovarian it was -72.5% (active). The growth is -60.8% (active) with OVCAR-3 ovarian, 25.7% in the test with HS 578T breast, 12.3% with NCI/ADR-RES ovarian and 2.78% (active) in the test on T-47D breast.
For `COc1ccc2c(c1)C(=O)c1c-2c(OCCN(C)C)nc2cc(OC)c(OC)cc12`, the growth in the test on RPMI-8226 leukemia was 32.2%; in the test with OVCAR-8 ovarian, 37.2%; in the test with OVCAR-5 ovarian it was 117%; with OVCAR-4 ovarian it was 50.7%; with SK-OV-3 ovarian, 74.2%; with IGROV1 ovarian it was 35%. For the same compound, the growth in the test on OVCAR-3 ovarian is 63.9%; in the test with HS 578T breast it was 85.7%; with NCI/ADR-RES ovarian it was 41.8%; with T-47D breast, 101%.
Consider `O=C(Nc1cccc(-n2cc(-c3ccncc3)c(-c3cc(O)cc(Cl)c3)n2)c1)Nc1ccc(Cl)c(C(F)(F)F)c1`, for which the growth in the test on RPMI-8226 leukemia was 13.8%; with OVCAR-8 ovarian, 3.69% (active); with OVCAR-5 ovarian, 59.3%; with OVCAR-4 ovarian it was 31.5%; in the test with SK-OV-3 ovarian, 63.1%; in the test with IGROV1 ovarian, 30.6%. The growth with OVCAR-3 ovarian is 1.88% (active); in the test with HS 578T breast it was 21.7%; in the test with NCI/ADR-RES ovarian, 41.5%; in the test with T-47D breast, 25%.
Take `O=C1C(c2ccccc2)C2C=CC(C2)N1O` (stereo not given): the growth was 81% in the test on RPMI-8226 leukemia; 104% in the test on OVCAR-8 ovarian; 119% in the test with OVCAR-5 ovarian; 116% in the test with OVCAR-4 ovarian; 106% in the test with SK-OV-3 ovarian; 108% in the test with IGROV1 ovarian. Further, the growth in the test on OVCAR-3 ovarian is 112%; in the test with HS 578T breast, 105%; in the test with NCI/ADR-RES ovarian, 112%; in the test on T-47D breast it was 92.1%.
On to `O=C(Nc1cccc(-n2cc(-c3ccncc3)c(-c3ccc(O)c(Cl)c3)n2)c1)c1ccc(N2CCOCC2)c(C(F)(F)F)c1`, for which the growth with RPMI-8226 leukemia is -18% (active); with OVCAR-8 ovarian it was 30.7%; in the test with OVCAR-5 ovarian, 37.8%; in the test on OVCAR-4 ovarian it was 69.3%; with SK-OV-3 ovarian, 64.2%; in the test with IGROV1 ovarian, 64.8%. Also, the growth is 60.4% with OVCAR-3 ovarian, 33.5% in the test on HS 578T breast, 43.1% with NCI/ADR-RES ovarian and 36.4% in the test with T-47D breast.
On to `Nc1ncnc2[nH]c(=O)[nH]c12`, for which the growth in the test on RPMI-8226 leukemia is 195%; in the test on OVCAR-8 ovarian, 93.3%; in the test on OVCAR-5 ovarian, 87.9%; in the test on OVCAR-4 ovarian, 96.7%; in the test on SK-OV-3 ovarian, 110%; in the test on IGROV1 ovarian it was 113%. Further, the growth is 98.4% in the test with OVCAR-3 ovarian, 144% in the test on HS 578T breast, 107% in the test with NCI/ADR-RES ovarian and 94.2% in the test on T-47D breast.
Consider `COc1ccc2c(c1)N(CCO)C1=C(C(=O)OC1)C2c1ccc(OC)c(OC)c1` (stereo not given), for which the growth with RPMI-8226 leukemia is 62.9%; in the test with OVCAR-8 ovarian, 48.7%; with OVCAR-5 ovarian, 47.7%; in the test on OVCAR-4 ovarian, 64.6%; in the test on SK-OV-3 ovarian it was 40.5%; with IGROV1 ovarian, 53.4%. For the same compound, the growth is -18.2% (active) in the test with OVCAR-3 ovarian, 31% in the test on HS 578T breast, 71.8% in the test with NCI/ADR-RES ovarian and 45.5% in the test with T-47D breast.
`CN1c2ccccc2[C@]2(Cc3ccccc3)Cc3ccccc3N[C@H]12`: the growth in the test with RPMI-8226 leukemia was 98.9%; with OVCAR-8 ovarian, 106%; in the test on OVCAR-5 ovarian it was 93.8%; with OVCAR-4 ovarian, 91%; with SK-OV-3 ovarian it was 122%; in the test with IGROV1 ovarian, 88.8%. The growth with OVCAR-3 ovarian is 120%; in the test on HS 578T breast, 110%; in the test with NCI/ADR-RES ovarian, 107%; with T-47D breast, 109%.
Regarding `CC/C(C)=C(\C)C(=O)O`, the growth in the test with RPMI-8226 leukemia is 107%; in the test with OVCAR-8 ovarian, 103%; in the test on OVCAR-5 ovarian, 112%; in the test with OVCAR-4 ovarian, 118%; in the test on SK-OV-3 ovarian it was 91.9%; in the test on IGROV1 ovarian it was 104%. Moreover, the growth in the test with OVCAR-3 ovarian was 105%; in the test on HS 578T breast, 100%; with NCI/ADR-RES ovarian, 108%; in the test with T-47D breast it was 100%.
Turning to `CC/C(=C(/c1ccc(OCCN(C)C)cc1)c1ccc(OC(=O)CCCCC(=O)c2c(C)[nH]c(/C=C3\N=C(c4ccc[nH]4)C=C3OC)c2C)cc1)c1ccccc1`, the growth in the test on RPMI-8226 leukemia is 25.4%; with OVCAR-8 ovarian it was 72.5%; in the test on OVCAR-5 ovarian, 91.3%; in the test with OVCAR-4 ovarian, 55%; in the test on SK-OV-3 ovarian, 81.4%; in the test on IGROV1 ovarian, 85.4%. The growth in the test on OVCAR-3 ovarian was 80.1%; with HS 578T breast it was 33.8%; in the test with NCI/ADR-RES ovarian, 71.7%; with T-47D breast, 25.2%.
For `N=C(N)c1ccc(-c2ccc(-c3cccs3)s2)s1`, the growth was -46.6% (active) in the test with RPMI-8226 leukemia; -47.2% (active) in the test with OVCAR-8 ovarian; 0.532% (active) with OVCAR-5 ovarian; -64.1% (active) in the test with OVCAR-4 ovarian; 74.2% in the test with SK-OV-3 ovarian; 3.96% (active) in the test with IGROV1 ovarian. For the same compound, the growth with OVCAR-3 ovarian is -89.2% (active); with HS 578T breast it was -27.1% (active); in the test on NCI/ADR-RES ovarian it was -29.3% (active); with T-47D breast it was 70.2%.
For the compound `COc1cc2cc3c(nc2cc1OC)CCN3Cc1ccc(NC(=O)c2ccc(Cl)c(C(F)(F)F)c2)cc1`, the growth in the test with RPMI-8226 leukemia is 91.2%; in the test with OVCAR-8 ovarian, 88.6%; with OVCAR-5 ovarian it was 99.5%; in the test with OVCAR-4 ovarian it was 80.4%; with SK-OV-3 ovarian, 91.7%; in the test with IGROV1 ovarian, 78.5%. For the same compound, the growth is 94.3% with OVCAR-3 ovarian, 98.5% with HS 578T breast, 99.4% in the test on NCI/ADR-RES ovarian and 64.2% in the test with T-47D breast.
For `Nc1ccc2cc(S(=O)(=O)O)cc(O)c2c1N=Nc1ccc(F)cc1`, the growth was 106% in the test on RPMI-8226 leukemia; 107% in the test with OVCAR-8 ovarian; 99.5% in the test with OVCAR-5 ovarian; 137% in the test on OVCAR-4 ovarian; 103% with SK-OV-3 ovarian; 120% in the test on IGROV1 ovarian. The growth in the test on OVCAR-3 ovarian is 117%; in the test on HS 578T breast, 111%; in the test with NCI/ADR-RES ovarian, 99.3%; in the test on T-47D breast it was 101%.
Take `COc1ccc(-c2nn(-c3cccc(NC(=O)c4ccc(N5CCOCC5)c(C(F)(F)F)c4)c3)cc2-c2ccncc2)cc1Cl`: the growth in the test on RPMI-8226 leukemia was 14.6%; in the test with OVCAR-8 ovarian, 55.3%; with OVCAR-5 ovarian, 73.1%; in the test with OVCAR-4 ovarian, 92.3%; in the test with SK-OV-3 ovarian it was 83.5%; with IGROV1 ovarian, 94.3%. The growth was 83.3% in the test on OVCAR-3 ovarian, 41.1% with HS 578T breast, 52.7% in the test with NCI/ADR-RES ovarian and 68.1% in the test with T-47D breast.
Turning to `COc1ccc(-c2cc(-c3ccc(N(C)C)cc3)c(C#N)c(N3CCCC3)n2)cc1`, the growth in the test with RPMI-8226 leukemia is 38.7%; in the test with OVCAR-8 ovarian, 83.3%; in the test with OVCAR-5 ovarian it was 64.8%; with OVCAR-4 ovarian it was 81.4%; in the test with SK-OV-3 ovarian it was 72.7%; in the test with IGROV1 ovarian it was 64.9%. The growth in the test on OVCAR-3 ovarian was 105%; in the test on HS 578T breast, 103%; with NCI/ADR-RES ovarian, 61.8%; in the test on T-47D breast, 67%.
On to `CS(=O)(=O)Nc1ccc(Nc2c3ccccc3nc3cc([N+](=O)[O-])ccc23)cc1`, for which the growth in the test on RPMI-8226 leukemia was 0.427% (active); with OVCAR-8 ovarian, 16.6%; with OVCAR-5 ovarian, 67.7%; with OVCAR-4 ovarian it was 46.8%; in the test with SK-OV-3 ovarian it was 53.3%; with IGROV1 ovarian, 10.5%. The growth in the test on OVCAR-3 ovarian was -1.65% (active); with HS 578T breast it was 60.3%; with NCI/ADR-RES ovarian, 87%; in the test on T-47D breast, -11% (active).
Turning to `Cc1cccc(Cl)c1NC(=O)c1ccc2nc(NC(=O)NC3CCN(C)CC3)sc2c1`, the growth with RPMI-8226 leukemia was 87.7%; in the test with OVCAR-8 ovarian, 94.6%; in the test with OVCAR-5 ovarian, 71.1%; in the test with OVCAR-4 ovarian, 99.5%; in the test on SK-OV-3 ovarian it was 61.8%; with IGROV1 ovarian it was 86%. Also, the growth in the test with OVCAR-3 ovarian is 116%; with HS 578T breast it was 48.6%; with NCI/ADR-RES ovarian, 106%; with T-47D breast it was 66%.
